# PubChem BioAssay AID2014 (Sanford-Burnham Center for Chemical Genomics, 2009)
# The whole screen tested about 290,000 compounds, of which about 3,000 (1%) were called active. The rule behind the calls is not given here. For the sample, actives were picked, then their nearest neighbours and some compounds at random.
# Target: Polyadenylate-binding protein 1 (Homo sapiens) (UniProt P11940)
# Assay: blockers of PABP interaction with poly(A) – biochemical, fluorescence polarization, uHTS, primary screen (AID 2014);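 note: calls also rest on retests at 20 µM and on dose response follow-up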
# Details: PABP-poly(A) RNA binding, stronger effect = higher value
# Polyadenylate-binding protein 1 (Homo sapiens), sequence (P11940 whole entry, looked up): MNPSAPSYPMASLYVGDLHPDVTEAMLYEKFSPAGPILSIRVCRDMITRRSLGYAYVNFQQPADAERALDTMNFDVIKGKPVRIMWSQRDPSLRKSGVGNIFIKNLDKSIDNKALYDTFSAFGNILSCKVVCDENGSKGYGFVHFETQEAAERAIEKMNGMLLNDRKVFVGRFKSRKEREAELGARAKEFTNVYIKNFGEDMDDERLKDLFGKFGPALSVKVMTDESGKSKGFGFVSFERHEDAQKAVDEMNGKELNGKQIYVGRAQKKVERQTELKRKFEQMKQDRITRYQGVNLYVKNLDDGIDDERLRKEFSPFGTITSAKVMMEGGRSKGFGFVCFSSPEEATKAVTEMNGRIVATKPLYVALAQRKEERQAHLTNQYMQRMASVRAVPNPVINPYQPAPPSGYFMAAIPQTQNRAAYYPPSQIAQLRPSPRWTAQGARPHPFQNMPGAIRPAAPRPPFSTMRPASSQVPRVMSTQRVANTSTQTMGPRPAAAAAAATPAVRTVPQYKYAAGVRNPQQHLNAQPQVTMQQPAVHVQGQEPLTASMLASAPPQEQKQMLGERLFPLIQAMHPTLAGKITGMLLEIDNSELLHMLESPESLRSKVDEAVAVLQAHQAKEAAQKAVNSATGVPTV
SMILES,inhibition (at 35 µM),"inhibition (confirmation repeats, at 20 µM) [%]"
CC1(C)CC(=O)C=C(Nc2ccccc2)C1,2.3% (inactive),–
COc1ccccc1-n1c(-c2cc(-c3ccco3)[nH]n2)n[nH]c1=S,39% (active),56.9
COc1ccc(C(CNC(=O)c2cc3c(s2)CCCC3)N2CCOCC2)cc1 (stereo not drawn),11.9% (inactive),–
COc1ccccc1NC(=O)Nc1nnc(Cc2ccc(F)cc2)s1,-15% (inactive),–
Cc1nc(SCC(=O)NC2CCCC2)[nH]c(=O)c1C,3.8% (inactive),–
COc1ccc(CN2CCCC(CNC(=O)c3ccc(F)cc3)C2)cc1OC (stereo not drawn),79.6% (active),74.7
COc1ccc(Cl)cc1NC(=O)CCS(=O)(=O)c1cc2c(cc1C)NC(=O)CO2,-1.1% (inactive),–
N#CC1=C(N)C(C#N)(C#N)[C@H](c2ccsc2)[C@H]2COCC=C12,111% (inactive),0
COc1ccc(C(=O)CSc2nnc(COc3ccccc3)n2Cc2ccco2)cc1,-8.1% (inactive),–
COc1ccc(C(CNC(=O)COc2ccc([N+](=O)[O-])cc2)N2CCCCC2)cc1 (stereo not drawn),1% (inactive),–
COc1ccc(-n2ncc3c2CC(C)(C)CC3NC(=O)CCc2c(C)noc2C)cc1 (stereo not drawn),9.7% (inactive),–
Cc1cnc(C)c(N2CCN(C(=O)C3CCC(=O)N(CCc4cccc(F)c4)C3)CC2)n1 (stereo not drawn),4.1% (inactive),–
O=C1CN(C(=O)c2cc(F)cc(F)c2)c2ccccc2N1,-2.2% (inactive),–
CCOc1ccc(N(CC)S(=O)(=O)c2cccc3nsnc23)cc1,51% (inactive),37.2
CCCCCCn1cc(C(=O)O)c(=O)c2cc(F)c(N3CCCCC3)cc21,-0.7% (inactive),–
CCOC(=O)c1ccc(NC(=O)c2ccc(NC(=O)C3CCCO3)cc2)cc1 (stereo not drawn),-0.4% (inactive),–
CCCc1nc(-c2cc3cc(C)ccc3[nH]c2=O)no1,61.5% (active),60
CCOCc1nnc(NC(=O)CCS(=O)(=O)Cc2ccccc2)s1,-0.4% (inactive),–
NS(=O)(=O)c1cccc(NC(=O)CC23CC4CC(CC(Br)(C4)C2)C3)c1,-11.5% (inactive),–
CSc1nc(-c2ccco2)nn1C(=O)CCc1ccccc1,7.1% (inactive),–
COc1ccc(NC(=O)CCN2C(=O)/C(=C/c3ccc4c(c3)OCO4)SC2=S)cc1,28.4% (inactive),–
O=C(COC(=O)C12CC3CC(CC(C3)C1)C2)NCc1ccco1,26% (active),62.4
Cc1ccc(/C=C/C(=O)Nc2ccc([N+](=O)[O-])c(NC(=O)/C=C/c3ccc(C)o3)c2)o1,0% (active),119
Cc1cccc(OCC(=O)NC2CC(C)(C)NC(C)(C)C2)c1,6.7% (inactive),–
Cc1nc(-c2ccc(F)cc2)c(CC(=O)N2CCN(S(=O)(=O)c3ccc(F)cc3)CC2)s1,6.2% (inactive),–
CC(C)Nc1ccc(-n2nc3ccccc3[n+]2[O-])cc1,1% (inactive),–
